# High-throughput results deposited in PubChem BioAssay by National Center for Advancing Translational Sciences (NCATS).
# SNCA viab count: GF-AFC viability counterscreen for inhibitors of alpha-synuclein gene (SNCA) expression; HEK-293-SNCA-luc viability, GF-AFC fluorescence, 24 h; Potency, µM (highest dose often 57.1 µM), without a hit: at the highest dose activity change, negative = cytotoxicity, hits mostly cytotoxic; actives 0.12% (n = 150,000); AID 1671193, 2021;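 also: potency is read from the fitted curve at half-maximal effect; 0% = DMSO-treated cells and -100% = medium-only wells without cells; nearly all actives have a fitted effect of over 30% in size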
#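 HEK-293-SNCA-luc cells (1500/well) plated 24 h, then exposed 24 h to a dilution series; GF-AFC added 30 min at 37C, fluorescence 405/540 nm; normalised to medium-only and DMSO wells, Hill fit.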
# SNCA expr inh: Primary qHTS assay for inhibitors of alpha-synuclein gene (SNCA) expression; HEK-293 SNCA-luciferase knock-in, luminescence, 24 h; Potency, µM (top dose mostly 57.2 µM), inactives show at the highest dose activity change, negative = inhibition, hits mostly inhibitors; actives 0.17% (n = 140,000);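 also: potency is read from the fitted curve at half-maximal effect; plate controls were DMSO cells for no effect and cell-free wells for full effect; nearly all actives have a fitted effect of over 45% in size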
# KDM5B inhibitor: Primary screen for KDM5B Histone Demethylases FDH-coupled qHTS; KDM5B demethylase, FDH-coupled NADH fluorescence (FDH is formaldehyde dehydrogenase); Potency, µM (titrated, usually from 57.7 µM), hits mostly inhibitors; actives 2.6% (n = 220,000); also: potency is read from the fitted curve at half-maximal effect; 0% is about no effect; nearly all actives have a fitted effect of over 70% in size
# Target sequence (Q9UGL1 whole entry, looked up): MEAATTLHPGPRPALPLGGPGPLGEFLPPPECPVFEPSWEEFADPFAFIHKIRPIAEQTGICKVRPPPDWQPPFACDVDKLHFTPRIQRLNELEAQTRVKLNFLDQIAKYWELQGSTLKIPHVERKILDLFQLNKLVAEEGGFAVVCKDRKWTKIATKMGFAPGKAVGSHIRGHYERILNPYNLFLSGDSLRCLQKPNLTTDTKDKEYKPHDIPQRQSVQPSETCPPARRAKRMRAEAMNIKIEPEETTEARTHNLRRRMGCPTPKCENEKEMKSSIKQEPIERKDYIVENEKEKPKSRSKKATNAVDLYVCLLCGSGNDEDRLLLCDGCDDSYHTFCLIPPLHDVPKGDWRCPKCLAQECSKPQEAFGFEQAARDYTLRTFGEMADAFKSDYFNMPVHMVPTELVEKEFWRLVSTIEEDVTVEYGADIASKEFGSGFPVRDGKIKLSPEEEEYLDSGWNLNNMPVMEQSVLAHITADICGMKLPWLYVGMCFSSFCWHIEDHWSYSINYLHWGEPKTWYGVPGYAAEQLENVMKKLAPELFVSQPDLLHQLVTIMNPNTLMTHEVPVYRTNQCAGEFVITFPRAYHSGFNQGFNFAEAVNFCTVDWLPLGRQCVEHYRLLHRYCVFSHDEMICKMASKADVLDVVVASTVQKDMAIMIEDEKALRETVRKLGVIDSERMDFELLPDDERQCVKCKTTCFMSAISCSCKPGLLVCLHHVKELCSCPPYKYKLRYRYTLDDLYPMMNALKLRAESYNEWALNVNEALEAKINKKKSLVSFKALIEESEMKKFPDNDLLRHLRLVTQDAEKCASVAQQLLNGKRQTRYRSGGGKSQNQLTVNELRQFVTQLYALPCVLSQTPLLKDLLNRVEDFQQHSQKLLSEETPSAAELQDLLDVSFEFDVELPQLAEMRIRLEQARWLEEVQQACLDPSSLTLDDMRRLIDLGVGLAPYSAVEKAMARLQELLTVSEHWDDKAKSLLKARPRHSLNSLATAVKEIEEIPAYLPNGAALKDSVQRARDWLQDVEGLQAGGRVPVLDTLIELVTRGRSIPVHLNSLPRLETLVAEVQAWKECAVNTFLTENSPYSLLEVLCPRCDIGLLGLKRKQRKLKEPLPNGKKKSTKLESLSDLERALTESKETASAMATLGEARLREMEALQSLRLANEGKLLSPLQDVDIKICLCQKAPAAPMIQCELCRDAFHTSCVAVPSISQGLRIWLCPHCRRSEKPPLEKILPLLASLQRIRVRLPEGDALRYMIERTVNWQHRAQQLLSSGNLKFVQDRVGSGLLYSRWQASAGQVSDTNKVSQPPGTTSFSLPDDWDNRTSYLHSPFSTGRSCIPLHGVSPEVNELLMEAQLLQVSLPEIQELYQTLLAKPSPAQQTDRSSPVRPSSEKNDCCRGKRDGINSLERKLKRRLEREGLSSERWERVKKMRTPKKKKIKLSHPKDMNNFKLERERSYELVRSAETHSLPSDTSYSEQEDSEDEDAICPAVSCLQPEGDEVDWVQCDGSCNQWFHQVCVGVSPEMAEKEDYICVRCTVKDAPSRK
#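 qHTS format, multiple compound concentrations. Buffer 50 mM HEPES pH 7.5/0.01% Tween-20; 200 nM KDM5BΔAP final; 10 min compound preincubation; substrate-mix levels 12.5 µM peptide, 25 µM α-KG, 0.25 mM NAD⁺; 30 min RT; ΔRFU.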
# IP6K1 inh: Primary qHTS assay for small molecule inhibitors of Inositol hexaphosphate kinase 1 (IP6K1); Inositol hexakisphosphate kinase 1 (Homo sapiens), Q92551; IP6K1 kinase, ADP-Glo luminescence, 2 h; active compounds read low; activity change, % (series mostly up to about 58 µM); actives 0.81% (n = 140,000); AID 1645851, 2021; in the data active = activity change below about -25%; also: % is scaled to controls: 0 for no effect and ±100 for the full control effect
#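 ADP-Glo luminescence measures ADP made by human IP6K1 during a 2 h RT reaction with ATP/IP6 (mix at 1.3 mM/130 uM); top library doses 57.5 and 19.1 uM final.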
# * = called active by the depositor; i = inactive; ? = inconclusive; · = not tested or not shown; [ ] = remark or other dose. An excerpt weighted towards active compounds, which were near 2.9% of everything screened. Unless noted, calls follow the shape of the dose curve; as a rule, active = well fitted curve in the direction sought with a large enough effect; inconclusive = small, poorly fitted or top-dose-only effect, or another doubt; inactive = no such curve, though single readings can be large; an effect the other way counts as inactive or inconclusive.
SMILES,SNCA viab count,SNCA expr inh,KDM5B inhibitor,IP6K1 inh
COc1ccc(-c2nc3c(c(=O)[nH]2)CCN(C(=O)Cc2ccsc2)C3)cc1,?,14.3%,?,5.6
O=C1Nc2ccc(-c3ccsc3)cc2C(=O)N2C[C@@H](NS(=O)(=O)c3ccc(F)cc3)C[C@@H]12,-5.2%,-11.1%,?,-4.9
COc1ccc(-c2ccnc(-c3nnc(C)n3CCN(C)C)c2)cc1OC,-1.2%[87.6 µM],-9.2%[87.6 µM],28.2µM*,-5.7
O=C(NCc1ccoc1)c1ccc2nc(-c3ccc(F)cc3)cn2c1,-2.1%,46.2%,25.1µM*,-5.7
CCn1nc(C)c(-c2cc(C(=O)NCC3Cn4cccc4CN3C)no2)c1C (centres undefined),-10.2%,2.5%,?,-10.2
CN1CCC2(C1)CN(CC1CC1)c1ccc(C(=O)NC3CCCCC3)cc12 (centres undefined),2.9%[87.6 µM],6.8%[87.6 µM],39.8µM*,12.0
COc1cccc(F)c1-c1ccc2c(n1)c(=O)ncn2Cc1ccccc1,-7.1%[87.6 µM],1.5%[87.6 µM],i,7.7
O=C(NC(c1ccccc1)c1ccccc1)c1n[nH]c(=O)c2ccccc12,·,·,i,·
O=C(C1CC1)N1CCCN(c2nc3ncccc3o2)CC1,0.9%[87.6 µM],79.9%[87.6 µM],?,-1.8
O=C(c1cccnc1N1CC2CC(C1)[C@H]1CCCC(=O)N1C2)N1CC=C(c2ccccc2)CC1 (some centres undefined),-4.7%,15.1%,31.6µM*,4.7
CCOC(=O)C(C)Oc1cccn2c(=O)c(-c3cc(C)n(-c4ccc(Cl)cc4)n3)c(C)nc12 (centres undefined),5.1%,0.3%,22.4µM*,17.3
C[C@]1(CO)[C@H]2Cc3sc(NC(=O)c4c(F)cccc4F)nc3[C@@H](CC(=O)O)[C@]2(C)CC[C@H]1O,5.0%,?,i,-9.3
O=C(c1ccc(Cl)cc1)N1CCC(N2CCCC2)CC1,15.0%,0.1%[87.6 µM],i,-17.7
CC(=O)Nc1ccc(NC(=O)c2cc3n(n2)CC(c2ccc(Br)cc2)OC3)cc1 (centres undefined),-28.8%,?,?,-7.0
Cc1c(-c2ccccc2F)[nH]c2ccc(CNC(=O)CCn3cnnc3)cc12,-10.1%,13.3%,31.6µM*,2.1
CC12CCC(=O)C=C1C(O)CC1C2C(O)CC2(C)C1CC[C@]2(O)C(=O)CO (some centres undefined),1.9%[12.5 µM],·,·,-19.6
COc1nccnc1NC1CCN(C(=O)Cc2ccccc2)CC1,-5.0%,-21.0%,?,-14.3
CN(Cc1ccccc1)S(=O)(=O)c1cccc(Br)c1,·,·,i,·
O=C(NCc1ccc(F)c(F)c1)c1ccc2nnc(CC3CC3)n2c1,-7.9%,-3.6%,·,-4.6
COCCNC(=O)c1ccc2c(c1)C1(CCN(CC3CC3)C1)CN2Cc1ccccc1 (centres undefined),-2.7%[87.6 µM],-5.9%[87.6 µM],35.5µM*,12.3
CCCCOc1c(C(=O)c2c(F)cc(C)cc2F)cnc2n[nH]cc12,-11.2%,?,·,-4.7
COc1ccccc1CNc1ncncc1-c1nc(-c2ccccc2)no1,2.3%,4.1%,31.6µM*,-5.2
N#Cc1cccc(N2CCC3(CC(=O)NC3=O)C2)n1 (centres undefined),3.8%,-27.8%,28.2µM*,6.6
CNc1ccc(OC2CCN(C(=O)COC)CC2)nc1,12.9%,44.7%,28.2µM*,2.1
CCc1ccc(C(=O)N2CCCC(c3noc(-c4cc5c(=O)[nH]c(C)cn5n4)n3)C2)cc1 (centres undefined),-18.1%,4.8%,25.1µM*,2.1
SMILES,SNCA viab count,SNCA expr inh,KDM5B inhibitor,IP6K1 inh
CC(C)CNC(=O)c1ccc2nnc(-c3ccc(F)cc3)n2c1,6.5%[87.6 µM],-3.7%[87.6 µM],·,-3.6
COc1ccc(C(=O)NC2CCN(c3nc4ncccc4o3)CC2)cc1,?,-9.8%,22.4µM*,-9.9
CCn1ccc(C(=O)N2CCc3nc(NC)nc(C(=O)N4CCCC4)c3C2)n1,-5.3%,-22.1%,17.8µM*,11.4
COc1ccc(-c2cc(C(=O)NCC3CC3)c3c(C4CCNC4)noc3n2)cc1 (centres undefined),3.0%,-3.6%,79.4µM*,12.9
CCCCN1CCN(C(=O)c2cc(-c3ccncc3)nc3ccccc23)CC1,·,·,i,·
CC(=O)Nc1ccc(NC(=O)c2c(C)oc3ccn(Cc4ccc(F)cc4)c(=O)c23)cc1,-16.2%,-22.9%,28.2µM*,12.1
c1ccc(CN2CCn3c(nnc3C3CCNCC3)C2)cc1,3.8%[87.6 µM],3.2%[87.6 µM],100µM*,-8.7
O=C(NCCn1ccn2nc(-c3ccc(F)cc3)cc2c1=O)c1cccc2[nH]ccc12,-2.4%,-26.1%,28.2µM*,-2.5
O=c1c2nc(Nc3cccnc3)ccc2ncn1-c1ccc(F)cc1F,-1.3%[87.6 µM],-0.5%[87.6 µM],i,3.4
O=C(O)c1ccc(CN2CC(CNC(=O)c3ccccc3)C3(C2)CN(c2ccccc2)C3)cc1 (centres undefined),-11.6%,0.7%,i,-5.0
O=C1COc2ccc(N3CCCC3)nc2CN1Cc1ccccc1,-2.9%[87.6 µM],-9.6%[87.6 µM],35.5µM*,-3.2
Cc1nn2c(c1-c1ccccc1Oc1ccccc1)N(CC1CC1)CCC2,?,?,31.6µM*,10.4
C=CCN(C)C(=O)[C@@H](C)C1CC[C@@]2(C)Cc3sc(-c4cccnc4)nc3[C@@H](C)[C@@H]2[C@H]1O (some centres undefined),-4.3%[87.6 µM],?,31.6µM*,-0.4
COCc1ccc2c(c1)c(OC(C)(C)C(=O)NC1CC1)nn2Cc1ccccc1,-4.1%[87.6 µM],23.6%[87.6 µM],35.5µM*,-3.8
C#CCNC(=O)c1nc(-c2cccnc2)c2ccccn12,-21.6%[87.6 µM],2.9%[87.6 µM],i,0.0
O=C(c1cccc(F)c1)N1CCC2(CC1)N=C(c1ccccc1)NO2,0.5%,?,i,4.5
Cc1cn2nc(C(=O)NCc3ccc(F)cc3F)cc2c(N(C)Cc2ccccc2)n1,7.9%,-28.4%,i,0.2
COc1ccc(C(=O)N2CCn3nc(C(O)CS(C)(=O)=O)cc3C2)cn1 (centres undefined),2.0%,-22.3%,i,9.2
O=C(Cc1ccccn1)N1CCn2c(nnc2-c2ccccc2)C1,13.3%[87.6 µM],5.8%[87.6 µM],?,5.3
CCOCCCNC(=O)c1nnn2cc(-c3ccccc3)[nH]c(=O)c12,-0.9%,19.5%,28.2µM*,-3.9
CC(C)CNC(=O)c1cc(C2CC2)nc2c1c(C1CCNC1)nn2C (centres undefined),3.7%,1.0%,89.1µM*,2.3
O=C1CCC(C(=O)N2CCc3nc(-c4cccc(F)c4)[nH]c3C2)NC(=O)N1 (centres undefined),13.3%,-1.6%,22.4µM*,20.7
COc1ccc(C(C)=O)cc1-c1ccccc1,·,·,i,·
CC(C)(CC(=O)O)CC(=O)N[C@H]1C[C@H]2C(=O)Nc3ccc(-c4cccs4)cc3C(=O)N2C1,7.3%,2.8%,?,-9.5
